STK33 kin inh: STK33 kinase inhibitors, primary screen, biochemical, luminescence, ADP-Glo, MBP substrate. inhibition, % at 12.5 µM. hit rate 0.44% among 27,000. AID 2322, 2010; in the data active = inhibition above about 20%
Target sequence (Q9BYT3 whole entry, looked up): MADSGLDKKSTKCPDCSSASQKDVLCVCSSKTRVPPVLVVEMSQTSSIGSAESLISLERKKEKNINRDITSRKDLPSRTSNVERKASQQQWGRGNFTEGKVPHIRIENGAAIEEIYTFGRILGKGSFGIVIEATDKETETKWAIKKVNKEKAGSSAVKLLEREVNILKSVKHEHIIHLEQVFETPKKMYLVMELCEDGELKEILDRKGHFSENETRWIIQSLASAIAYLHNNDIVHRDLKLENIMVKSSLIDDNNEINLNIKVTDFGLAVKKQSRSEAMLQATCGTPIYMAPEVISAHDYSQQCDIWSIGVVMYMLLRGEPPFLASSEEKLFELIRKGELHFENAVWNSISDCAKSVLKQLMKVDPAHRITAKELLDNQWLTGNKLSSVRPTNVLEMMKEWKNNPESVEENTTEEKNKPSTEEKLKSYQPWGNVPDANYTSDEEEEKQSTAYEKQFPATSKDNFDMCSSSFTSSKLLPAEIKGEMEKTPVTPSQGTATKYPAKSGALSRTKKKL
NOMO-1 viab: NOMO-1 AML cell viability reduction, primary screen, STK33 inhibitor project, CellTiter-Glo luminescence. NOMO-1 AML viability, 72 h. inhibition, % (test concentration not listed). hit rate 7.5% among 37,000. AID 2330, 2010; in the data active = inhibition above about 80%
PD-1 reversal: activators reversing PD-1 mediated T-cell inhibition, primary screen, luminescence, primary human CD4 T cells, PD-L1 beads; activation, % (concentration not given with the values); 29,000 tested, under 10 active; CellTiter-Glo 96 h; AID 2316, 2010; call rule not given here;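 also: 0% = median vehicle wells and 100% = positive control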
Numbers without * were called inactive; ? = inconclusive; · = not tested or not shown. Shown is part of a subset that was picked to be rich in hits.

SMILES	STK33 kin inh	NOMO-1 viab	PD-1 reversal
NC(=O)c1ccccc1NC(=O)COc1ccc2oc3c(c2c1)CCCC3	5	21	0
C[C@@H]1CN([C@@H](C)CO)C(=O)c2cccc(NC(=O)Nc3ccc(F)cc3)c2O[C@@H]1CN(C)Cc1ccc(Cl)c(Cl)c1	·	93*	-5
C[C@@H]1CCCCO[C@@H](CN(C)Cc2ccc(Cl)c(Cl)c2)[C@@H](C)CN([C@H](C)CO)C(=O)c2cc(NS(=O)(=O)c3ccc(Cl)cc3)ccc2O1	0	73	-9
COc1ccc(C)cc1NC(=O)CSc1nnnn1-c1ccccc1	-3	0	·
CCCCN1C(=O)/C(=C2/Sc3ccc(OC)cc3N2C)SC1=S	·	29	0
CC1CC(=O)C2C(O)(C1)CC(O)C13OC21C(=O)c1cccc(O)c1C3O (centres undefined)	-8	40	-2
CC(C)C1NC(=O)/C(=C/c2cnc[nH]2)NC1=O (centres undefined)	-1	·	·
C[C@H]1CN([C@@H](C)CO)C(=O)c2cccc(NC(=O)c3ccc(-c4nccs4)cc3)c2O[C@@H]1CN(C)Cc1ccc(C(=O)Nc2ccccc2N)cc1	·	124*	-2
Cc1ccc(S(=O)(=O)Nc2ccc3c(c2)C(=O)N([C@H](C)CO)C[C@H](C)[C@H](CN(C)Cc2ccc(C(=O)Nc4ccccc4N)cc2)O3)cc1	·	?	0
C=C1C2CC[C@@]3(C)[C@H](c4ccoc4)OC(=O)C[C@]13O[C@H]1CC(=O)C(C)(C)C(CC(=O)OC)[C@@]21C (some centres undefined)	6	14	·
COc1ccc(S(=O)(=O)N(C)C[C@@H]2Oc3c(NC(=O)CCCCCC(=O)Nc4ccccc4N)cccc3C(=O)N([C@H](C)CO)C[C@H]2C)cc1	·	100*	1
C[C@@H]1CN([C@@H](C)CO)C(=O)c2cccc(NC(=O)Nc3ccc4c(c3)OCO4)c2O[C@H]1CN(C)Cc1ccccc1	·	107*	-7
C[C@@H]1CN([C@@H](C)CO)C(=O)c2cc(NC(=O)C3CC3)ccc2O[C@@H]1CN(C)Cc1ccc(C(=O)Nc2ccccc2N)cc1	·	105*	-2
CCN(CC(=O)Nc1cccc(OC)c1)S(=O)(=O)c1ccc2ccccc2c1	-2	30	-1
CC(=O)OCC1(C)CC2[C@]3(CO[C@@]24CCC2[C@@]5(C)CC[C@H](O[C@@H]6OC[C@@H](O)[C@H](O)[C@H]6O)[C@@](C)(CO)C5CC[C@@]2(C)[C@]4(C)C[C@H]3O)[C@@H](O)C1 (some centres undefined)	-3	123*	-6
O=C(O)CCC(=O)Nc1ccc(Cc2ccncc2)cc1	·	-16	1
CC(C)NC(=O)Nc1cccc2c1O[C@H](CN(C)Cc1ccc(C(=O)Nc3ccccc3N)cc1)[C@H](C)CN([C@H](C)CO)C2=O	·	119*	-2
COC(=O)C(CC(C)C)NS(=O)(=O)c1ccc(-c2nnc(SC)n2C)s1 (centres undefined)	·	119*	0
C[C@@H]1CN([C@H](C)CO)C(=O)c2cccc(NC(=O)CCCCCC(=O)Nc3ccccc3N)c2O[C@@H]1CN(C)Cc1ccc(Oc2ccccc2)cc1	·	140*	-4
Cn1nc(-c2ccc(OCC(=O)Nc3cccnc3)cc2)c2ccccc2c1=O	0	63	-2
C[C@@H]1CN([C@H](C)CO)C(=O)c2cccc(NC(=O)c3ccc(-c4nccs4)cc3)c2O[C@@H]1CN(C)Cc1ccccc1	·	28	-1
CSc1ccc(N=CN2C(=O)c3ccccc3C2=O)cc1	11	3	2
C[C@H](CO)N1C[C@H](C)[C@H](CN(C)Cc2ccc(C(=O)O)cc2)Oc2ccc(NC(=O)Nc3ccc(C(F)(F)F)cc3)cc2CC1=O	-9	18	2
NC(N)=NC(=O)c1nc(Cl)c(N)nc1N	1	31	·
C[C@H](CS)C(=O)N1CCC[C@H]1C(=O)O	-3	12	·
SMILES	STK33 kin inh	NOMO-1 viab	PD-1 reversal
C[C@H]1CN([C@@H](C)CO)C(=O)Cc2cc(NS(=O)(=O)c3ccccc3)ccc2O[C@@H]1CN(C)Cc1ccc(-c2ccccc2)cc1	·	113*	1
NC(=O)CSc1nc2c(c(=O)n1Cc1ccccc1)C1(CCCC1)Cc1ccccc1-2	2	20	·
Cc1ccc(NC(=O)c2ccc(OC(C)C(=O)Nc3ccccc3)cc2)cc1 (centres undefined)	-3	47	·
COc1ccc(NC(=O)CN(C)S(=O)(=O)c2ccc(C)cc2)cc1OC	5	2	1
COc1c(C)c(O)c(C)c(O)c1C(=O)CCc1ccccc1	-6	45	-1
COc1ccc(NC(=O)CNC(=O)c2ccco2)cc1	0	34	·
Cc1ccc(S(=O)(=O)c2ccc(-c3ccccc3)cc2)cc1	·	12	3
COc1ccc(C#Cc2ccc3c(c2)[C@]2(C(=O)N3)[C@H](C(=O)N3CCN(c4ncccn4)CC3)[C@H]3C(=O)O[C@H](c4ccccc4)[C@H](c4ccccc4)N3[C@@H]2c2ccccc2OCCO)cc1	8	·	·
Cc1c(Cl)cccc1NC(=O)CN(c1cccc(F)c1)S(C)(=O)=O	-4	17	0
COc1cccc(NC(=O)C(C)N(c2ccc(Cl)cc2)S(C)(=O)=O)c1 (centres undefined)	2	11	0
Cc1ccc(NC(=O)COc2ccccc2)c(NC(=O)c2cccs2)c1	7	9	0
COC(=O)CNC(=O)c1cn(-c2ccccc2)nc1-c1ccccc1	8	43	2
COc1ccc(OC)c(NC(=O)COc2ccc([N+](=O)[O-])cc2)c1	2	-18	2
C[C@@H]1CN([C@@H](C)CO)C(=O)c2cc(NC(=O)Nc3ccc(C(F)(F)F)cc3)ccc2O[C@@H]1CN(C)Cc1ccc(Oc2ccccc2)cc1	6	117*	-14
N#CC(C#N)=C(Nc1ccccc1Cl)SCc1cccc(F)c1	·	87*	-1
NCCCN(Cc1ccco1)C1CCCC1	-2	106*	-4
C[C@@H]1CN([C@@H](C)CO)C(=O)c2cc(NC(=O)Cc3cn(C)c4ccccc34)ccc2O[C@H]1CN(C)Cc1ccc(-c2ccccc2)cc1	·	26	0
O=C(CCNc1ccc(Oc2ccccc2)cc1)c1ccco1	-2	131*	-7
O=C(CSc1nc2ccccc2s1)NC1CCCCC1	·	10	0
C[C@H]1CN([C@@H](C)CO)C(=O)c2cc(NC(=O)Nc3ccccc3)ccc2O[C@H]1CN(C)Cc1ccncc1	-1	98*	1
C[C@@H]1CN([C@@H](C)CO)C(=O)c2cccc(NC(=O)CCCCCC(=O)Nc3ccccc3N)c2O[C@H]1CN(C)C	·	32	0
C[C@H](CO)N1C[C@H](C)[C@H](CN(C)Cc2ccc(Oc3ccccc3)cc2)Oc2ccc(N(C)C)cc2CC1=O	3	-4	-1
CC(C)=CCc1c(O)cc2oc3c(CC=C(C)C)c(O)c(O)c(CC=C(C)C)c3c(=O)c2c1O	-14	·	·
Cc1noc(C)c1S(=O)(=O)Nc1ccc2c(c1)CC(=O)N([C@H](C)CO)C[C@@H](C)[C@H](CN(C)Cc1ccc(C(=O)Nc3ccccc3N)cc1)O2	·	31	0
CSc1nc(SCC(=O)N(c2ccccc2)c2ccccc2)c2c3c(sc2n1)CCC3	-1	-8	·
C=C1CC[C@@H]2[C@](C)(CO)[C@H](O)CC[C@@]2(C)[C@@H]1CC(O)C1=CCOC1=O (some centres undefined)	-1	106*	-6
